SMILES strings stand for the structures. Values joined by “and” are separate entries in the source; they are usually repeats but may differ in a detail not shown here. Identical values can stand only once. Values without a mark were called inactive. The call rests on the fitted dose curve. A value given as a limit tells only on which side of the number the result lay.
Potency means the concentration at half of the fitted maximal effect.

For the assay, the target named is Glucocorticoid receptor (Homo sapiens) (UniProt P04150). In words: GR-EFC Redistribution (AID 451). Conditions: CHO-K1 GR-EFC translocation, beta-gal luminescence, 2 h. A digest of the protocol: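 CHO-K1 cells expressing nuclear EA and GR-ED fragments of b-gal; compounds titrated up to 46 uM final, 2 h at 37 C. GR nuclear translocation read as complemented b-gal luminescence after 1 h RT detection.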
Glucocorticoid receptor (Homo sapiens), sequence (P04150 whole entry, looked up, the tested form may be a part): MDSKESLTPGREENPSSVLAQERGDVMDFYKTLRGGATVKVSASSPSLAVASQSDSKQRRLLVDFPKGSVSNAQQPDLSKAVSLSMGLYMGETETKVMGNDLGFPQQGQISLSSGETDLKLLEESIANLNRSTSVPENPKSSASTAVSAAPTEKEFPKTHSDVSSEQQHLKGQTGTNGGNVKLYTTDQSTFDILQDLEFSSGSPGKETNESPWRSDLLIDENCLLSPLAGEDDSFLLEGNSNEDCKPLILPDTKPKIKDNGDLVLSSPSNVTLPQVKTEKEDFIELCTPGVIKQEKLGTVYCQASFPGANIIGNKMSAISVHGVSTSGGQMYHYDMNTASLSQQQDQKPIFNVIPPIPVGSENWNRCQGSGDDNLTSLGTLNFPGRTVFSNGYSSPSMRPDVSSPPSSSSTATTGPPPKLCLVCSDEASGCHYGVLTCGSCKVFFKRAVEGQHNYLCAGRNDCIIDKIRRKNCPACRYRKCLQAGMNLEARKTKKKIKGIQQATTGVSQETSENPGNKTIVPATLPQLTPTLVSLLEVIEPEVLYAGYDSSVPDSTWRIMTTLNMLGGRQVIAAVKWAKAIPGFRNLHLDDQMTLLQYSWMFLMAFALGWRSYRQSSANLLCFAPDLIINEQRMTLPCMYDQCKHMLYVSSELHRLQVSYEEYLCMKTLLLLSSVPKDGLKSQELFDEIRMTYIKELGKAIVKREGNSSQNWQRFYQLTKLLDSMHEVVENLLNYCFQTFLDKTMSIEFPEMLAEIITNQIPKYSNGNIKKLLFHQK
`CN1CCN(c2nc3cc(C(F)(F)F)ccc3n3cccc23)CC1`: the Potency was > 46 µM.
For the compound `O=C(O)C1=CCCNC1`, the Potency was > 46 µM.
The figure for `O=S(=O)(c1cccc2c(Cl)cccc12)N1CCCNCC1` is > 46 µM; for `CNc1cc(NS(=O)(=O)c2ccc(N)cc2)nc(NC)n1` it is > 46 µM; for `CNC(=O)c1cc2c(cn1)[nH]c1ccccc12` it is > 46 µM.
Under `N=C(N)c1ccc(N)cc1` stands > 46 µM.
On to `NC(=Nc1ccccc1)NC(=O)c1nc(Cl)c(N)nc1N`, for which the Potency was > 46 µM.
The figure for `N=C(N)SCCc1cnc[nH]1` is > 46 µM; for `COc1ccccc1N1CCN(CCCCNC(=O)c2ccc3ccccc3c2)CC1` it is > 46 µM and > 20.6 µM.
The figure for `CCN(c1nc(N)c(C(=O)N=C(N)N)nc1Cl)C(C)C` is > 46 µM; for `COc1cc(CC(=O)O)ccc1O` it is > 46 µM.
The figure for `C#CCn1c(=O)c2c(ncn2C)n(C)c1=O` is > 46 µM; for `Cn1ccnc1` it is > 46 µM; for `Cn1c(=O)c2[nH]c(C3CCCC3)nc2n(C)c1=O` it is > 46 µM.
For the compound `CC(N)=O`, the Potency was > 46 µM.
As for `COc1ccc2c(c1)c(CC(=O)O)c(C)n2Cc1ccc(Cl)cc1`, the Potency was > 46 µM.
For the compound `CCCCCCCCCCCCCCC[C@H](O)[C@H](N)CO`, the Potency was > 46 µM.
Consider `Oc1ccc(Cn2cc[nH]c2=S)cc1`, for which the Potency is > 46 µM.
The figure for `C=CC[C@H](N)C(=O)O` is > 46 µM; for `CCN(CC)CCCCCCCCOC(=O)c1cc(OC)c(OC)c(OC)c1` it is > 46 µM.

(Values after PubChem BioAssay (NCATS).)
